The source of these data is PubChem BioAssay (Tox21).

In experiment [1] the target is Aryl hydrocarbon receptor (Homo sapiens) (UniProt P35869). Briefly: qHTS assay to identify small molecule that activate the aryl hydrocarbon receptor (AhR) signaling pathway (AID 743085). Also: nearly all actives have a fitted effect of over 15% in size. Also: potency is read from the fitted curve at half-maximal effect.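 As to activation: HG2L7.5c1 human HepG2 liver cells with stably integrated DRE-driven firefly reporter; series mostly up to about 70 µM.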 A digest of the protocol:
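Measured in HG2L7.5c1 cells: CellTiter-Fluor signal (30 min incubation, 37C) for viability, then luciferase luminescence (30 min, room temperature). Compound contact time was 24 h at 37C, following a 5 h pre-incubation.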
(Quantitative high-throughput screening tests each substance at several concentrations.)

Experiment [2] can be described thus: qHTS assay to identify small molecule that activate the aryl hydrocarbon receptor (AhR) signaling pathway - cell viability counter screen (AID 743086). Also: nearly all actives have a fitted effect of over 45% in size. Also: potency is read from the fitted curve at half-maximal effect. A digest of the protocol: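 HepG2-AhR-luc (HG2L7.5c1) cells, 4000/well, treated 24 h at 37 C with compound; viability measured as CellTiter-Fluor fluorescence after 30 min in the same wells as the luciferase read.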

In experiment [3] the target is Peroxisome proliferator-activated receptor gamma (Homo sapiens) (UniProt P37231). Nature of the experiment: qHTS assay to identify small molecule antagonists of the peroxisome proliferator-activated receptor gamma (PPARg) signaling pathway (AID 743191; calls by dose curve; also: nearly all actives have a fitted effect of over 30% in size; also: potency is read from the fitted curve at half-maximal effect). A digest of the protocol: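 GeneBLAzer PPARg UAS-bla HEK293H cells, 5 h post-plating, exposed to compounds 17 h at 37C. LiveBLAzer B/G FRET substrate added for 1 h at room temperature; beta-lactamase reporter read by fluorescence intensity.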

The nature of experiment [4]: qHTS assay to identify small molecule antagonists of the peroxisome proliferator-activated receptor gamma (PPARg) signaling pathway - cell viability counter screen (AID 743194). Also: nearly all actives have a fitted effect of over 55% in size. A digest of the protocol:
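Cytotoxicity counter screen in PPARg-bla HEK293H cells, same wells as reporter assay. Compounds plus 50 nM rosiglitazone (final) for 17 h at 37 C, then viability read by CellTiter-Glo luminescence.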

Experiment [5] in a line: qHTS assay for small molecule agonists of the antioxidant response element (ARE) signaling pathway (AID 743202; active = well fitted activation curve with a large enough effect in the signal ratio in the repeat runs, not every such curve was filed as active; the % refers to the signal ratio; also: potency is read from the fitted curve at half-maximal effect). A digest of the protocol: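 HepG2 ARE-bla reporter line, 2,000 cells/well; 5 h preincubation 37 C/5% CO2; compound (DMSO) 16 h 37 C; B/G FRET substrate 2 h RT; fluorescence intensity.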
Experiment [6] can be described thus: qHTS assay for small molecule agonists of the antioxidant response element (ARE) signaling pathway - cell viability counter screen (AID 743203; calls by dose curve; also: nearly all actives have a fitted effect of over 55% in size; also: potency is read from the fitted curve at half-maximal effect). A digest of the protocol:
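Viability counter screen: stably transfected ARE-bla HepG2 line, 16 hrs compound exposure at 37C/5% CO2, ATP-based CellTiter-Glo luminescence measured in the reporter wells.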

The nature of experiment [7]: qHTS assay for small molecule activators of the heat shock response signaling pathway - cell viability counter screen (AID 743209). Also: nearly all actives have a fitted effect of over 50% in size. A digest of the protocol: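 Viability of HSE-bla HeLa cells is measured with CellTiter-Glo in the wells already used for the reporter read. Compound exposure lasts 5 h at 37 C, and luminescence is read after 30 min at room temperature.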

The nature of experiment [8]: qHTS assay for small molecule activators of the heat shock response signaling pathway (AID 743210; active = well fitted activation curve with a large enough effect in the signal ratio in the repeat runs, with a control signal flat, not every such curve was filed as active; the % refers to the signal ratio; also: potency is read from the fitted curve at half-maximal effect; as to activation: series mostly up to about 63 µM). A digest of the protocol: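 Beta-lactamase reporter read-out: FRET substrate fluorescence after 2.5 h at RT, following 5 h compound treatment at 37 C of HeLa cells carrying HSE-driven bla reporter; quantitative HTS format.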
The nature of experiment [9]: qHTS assay to identify small molecule agonists of the peroxisome proliferator-activated receptor delta (PPARd) signaling pathway - cell viability counter screen (AID 743211). Also: nearly all actives have a fitted effect of over 55% in size. Also: potency is read from the fitted curve at half-maximal effect. A digest of the protocol: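 Following 5 h plating at 37 C and 5% CO2, PPARd UAS-bla HEK293H cells took up test compounds for 17 h. Viability was quantified by luminescence 30 min after CellTiter-Glo addition at room temperature.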

The target in experiment [10] is Peroxisome proliferator-activated receptor gamma (Homo sapiens) (UniProt P37231). Briefly: qHTS assay to identify small molecule agonists of the peroxisome proliferator-activated receptor gamma (PPARg) signaling pathway (AID 743094; active = well fitted activation curve with a large enough effect in the signal ratio in the repeat runs, not every such curve was filed as active; the % refers to the signal ratio). A digest of the protocol: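 Reporter activation was scored by fluorescence of cleaved LiveBLAzer B/G substrate (1 h, room temperature) in PPARg-bla HEK293H cells previously treated 17 h at 37C with DMSO-dissolved compounds.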

Structures are written as SMILES. Records with an inconclusive call do not appear. Calls of active or inactive are those of the source. Unless noted, calls follow the shape of the dose curve; as a rule, active = well fitted curve in the direction sought with a large enough effect in the repeat runs; inconclusive = weak or mixed curves; inactive = no such curve, though single readings can be large; an effect the other way counts as inactive or inconclusive.

Peroxisome proliferator-activated receptor gamma (Homo sapiens), sequence (P37231 whole entry, looked up): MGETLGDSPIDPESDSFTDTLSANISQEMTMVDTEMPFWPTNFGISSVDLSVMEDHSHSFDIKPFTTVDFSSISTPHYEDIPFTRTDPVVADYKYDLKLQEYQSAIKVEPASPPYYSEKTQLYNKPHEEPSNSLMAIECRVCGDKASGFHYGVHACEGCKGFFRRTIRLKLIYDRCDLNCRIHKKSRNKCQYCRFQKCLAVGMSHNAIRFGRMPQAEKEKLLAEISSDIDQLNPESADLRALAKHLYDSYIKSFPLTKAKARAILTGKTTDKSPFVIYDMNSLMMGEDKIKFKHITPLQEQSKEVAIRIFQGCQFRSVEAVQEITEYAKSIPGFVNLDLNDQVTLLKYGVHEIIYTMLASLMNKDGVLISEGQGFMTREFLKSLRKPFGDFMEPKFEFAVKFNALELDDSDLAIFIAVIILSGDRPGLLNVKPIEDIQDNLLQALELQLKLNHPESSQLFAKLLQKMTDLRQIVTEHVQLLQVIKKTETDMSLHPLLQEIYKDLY
Aryl hydrocarbon receptor (Homo sapiens), sequence (P35869 whole entry, looked up): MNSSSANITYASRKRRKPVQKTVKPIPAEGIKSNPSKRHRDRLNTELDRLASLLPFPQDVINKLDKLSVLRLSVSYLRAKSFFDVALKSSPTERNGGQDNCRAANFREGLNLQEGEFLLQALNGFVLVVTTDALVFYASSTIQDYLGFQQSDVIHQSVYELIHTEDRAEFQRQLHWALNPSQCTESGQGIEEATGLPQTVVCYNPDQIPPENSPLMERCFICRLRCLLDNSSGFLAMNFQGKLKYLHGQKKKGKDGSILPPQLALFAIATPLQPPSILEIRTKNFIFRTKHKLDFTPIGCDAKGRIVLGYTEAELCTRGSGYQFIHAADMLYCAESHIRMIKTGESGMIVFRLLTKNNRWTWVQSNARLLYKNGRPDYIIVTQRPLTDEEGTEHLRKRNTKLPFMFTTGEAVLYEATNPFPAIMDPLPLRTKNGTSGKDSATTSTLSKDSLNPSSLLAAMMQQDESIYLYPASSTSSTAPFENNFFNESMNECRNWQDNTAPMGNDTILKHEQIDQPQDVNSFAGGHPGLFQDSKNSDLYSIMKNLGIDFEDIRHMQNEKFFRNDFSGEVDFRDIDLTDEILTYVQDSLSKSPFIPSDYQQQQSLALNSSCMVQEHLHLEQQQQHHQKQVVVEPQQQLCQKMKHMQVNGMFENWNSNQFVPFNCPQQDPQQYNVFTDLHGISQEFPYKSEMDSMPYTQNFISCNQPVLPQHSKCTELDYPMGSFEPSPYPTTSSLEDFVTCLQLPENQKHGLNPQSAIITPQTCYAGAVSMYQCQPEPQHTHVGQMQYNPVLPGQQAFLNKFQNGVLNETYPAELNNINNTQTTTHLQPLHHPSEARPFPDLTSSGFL

For the compound `O=C(O)C(Cc1cc(I)c(O)c(I)c1)c1ccccc1` (centres undefined), the Potency entry in experiment [1], in experiment [2], in [4], in [5], in [6] and in experiment [7] was “inactive” in each case. The Potency entry in experiment [8] and in [9] was “inactive” in each case. Besides, in experiment [3], the Potency was 37.6 µM (active).
As to `CC(C)(O)c1ccccc1CC[C@@H](SCC1(CC(=O)O)CC1)c1cccc(/C=C/c2ccc3ccc(Cl)cc3n2)c1`, the Potency in experiment [1] is 23.7 µM (active). For the same compound, the Potency result in experiment [2], in experiment [10], in [6], in [7], in experiment [8] and in experiment [9] was “inactive” each time.
On to `Cc1cc(O)c(C(C)C)cc1Cl`, for which the Potency entry in [1], in experiment [2], in [4], in experiment [5], in experiment [6] and in experiment [7] was “inactive” throughout. The Potency entry in experiment [8] and in experiment [9] was “inactive” throughout.
In the case of `CC#N`, the Potency entry in experiment [1], in experiment [2], in experiment [4], in [5], in experiment [6] and in experiment [7] was “inactive” in each case. The Potency result in experiment [8] and in experiment [9] was “inactive” throughout.
As for `CC(=O)CC(c1ccc([N+](=O)[O-])cc1)c1c(O)c2ccccc2oc1=O` (centres undefined), the Potency entry in experiment [1], in [2], in experiment [4], in experiment [5], in experiment [6] and in experiment [7] was “inactive” each time. The Potency result in [8] and in [9] was “inactive” in each case.
Regarding `CCCCC(=O)O[C@]1(C(=O)CO)CC[C@H]2[C@@H]3CCC4=CC(=O)CC[C@]4(C)[C@H]3[C@@H](O)C[C@@]21C`, the Potency result in [1], in [2], in experiment [4], in experiment [5], in experiment [6] and in [7] was “inactive” in each case. The Potency entry in [8] and in experiment [9] was “inactive” in each case.
`COc1cc2ncnc(Nc3ccc(F)c(Cl)c3)c2cc1OCCCN1CCOCC1`: in [1], the Potency was 15 µM (active). Also, the Potency result in [2], in experiment [10], in [4], in experiment [7] and in experiment [8] was “inactive” throughout.
As for `CC1(C)O[C@@H]2C[C@H]3[C@@H]4CCC5=CC(=O)C=C[C@]5(C)[C@H]4[C@@H](O)C[C@]3(C)[C@]2(C(=O)CO)O1`, the Potency result in experiment [1], in experiment [2], in experiment [4], in [5], in experiment [6] and in experiment [7] was “inactive” throughout. In [8], the Potency entry is “inactive”.
Regarding `CCC(=O)Oc1ccc(/C(CC)=C(\CC)c2ccc(OC(=O)CC)cc2)cc1`, the Potency result in experiment [1], in experiment [2], in [10] and in experiment [6] was “inactive” each time.
Turning to `COc1cc2c(cc1OC)-c1cc(=Nc3c(C)cc(C)cc3C)n(C)c(=O)n1CC2`, the Potency in experiment [1] was 1.33 µM (active); in experiment [2], 29.8 µM (active); in experiment [3], 13.3 µM (active). For the same compound, the Potency result in [7] is “inactive”.
With `CNC(=S)NC`, the Potency entry in [1], in experiment [2], in experiment [3], in experiment [4], in [6] and in experiment [7] was “inactive” throughout. The Potency entry in experiment [8] and in [9] was “inactive” each time.
In the case of `O=[N+]([O-])c1cccc(S(=O)(=O)NCCNS(=O)(=O)c2cccc([N+](=O)[O-])c2)c1`, the Potency result in [1], in experiment [2], in experiment [10], in [6], in experiment [7] and in experiment [8] was “inactive” throughout.
With `CC(C)(CCl)c1ccccc1`, the Potency entry in experiment [1], in [2], in experiment [4], in experiment [5], in [6] and in [7] was “inactive” throughout. In addition, the Potency result in [9] is “inactive”.
On to `CC(=O)Oc1ccc(C(=C2CCCCC2)c2ccc(OC(C)=O)cc2)cc1`, for which the Potency entry in [1], in experiment [2], in [4], in [6] and in experiment [7] was “inactive” in each case. The Potency was 29.8 µM (active) in experiment [5] and 26.6 µM (active) in experiment [8].
For the compound `C[N+](C)(C)CCOC(N)=O`, the Potency result in experiment [1], in [2], in experiment [4], in experiment [5], in [6] and in experiment [7] was “inactive” each time. Further, the Potency result in experiment [8] was “inactive”.
As to `COC(=O)Nc1nc2ccc(C(=O)c3cccs3)cc2[nH]1`, the Potency was 3.76 µM (active) in experiment [1] and 0.75 µM (active) in experiment [5]. Also, the Potency entry in experiment [2], in [4] and in experiment [7] was “inactive” each time.
Regarding `Cc1ccc(/C=N/n2c(-c3ccccc3)csc2=S)cc1`, the Potency in experiment [1] is 10.6 µM (active); in experiment [3] it was 13.3 µM (active). Moreover, the Potency result in experiment [2], in experiment [4], in experiment [6] and in experiment [9] was “inactive” in each case.
Take `Cc1cc2nc3ccc(=[N+](C)C)cc-3sc2cc1N`: the Potency in experiment [1] was 4.22 µM (active); in experiment [2], 9.44 µM (active); in experiment [5] it was 2.11 µM (active); in [6], 11.9 µM (active). Moreover, the Potency result in experiment [10] and in experiment [7] was “inactive” in each case.
`CCCOC(=O)c1ccc(C(=O)OCCC)nc1`: the Potency result in [1], in [2], in [10], in [5], in experiment [6] and in experiment [7] was “inactive” each time. The Potency entry in experiment [8] and in [9] was “inactive” in each case.
Take `O=S(=O)(c1ccccc1)c1ccc(Cl)cc1`: the Potency entry in experiment [1], in experiment [2], in experiment [10], in [6], in experiment [7] and in experiment [8] was “inactive” in each case.
Consider `Cc1c(C(=O)NN2CCCCC2)nn(-c2ccc(Cl)cc2Cl)c1-c1ccc(Cl)cc1`, for which the Potency result in [1] and in experiment [2] was “inactive” in each case. Moreover, the Potency in [6] and in experiment [9] was 23.7 µM (active) in each case.
